# Screening data from PubChem.
# Cycloheximide cs – affects cycloheximide protein synthesis inhibition readout, counter-screen; cell reporter, cycloheximide protein synthesis inhibition counterscreen; max response, %; 300,000 tested, 12% active; AID 2314; in the data active means max response mostly above about 13%, no sharp cut-off; inactive means mostly below about 14%; further: read at 38.3 µM for the half of the compounds with a filed dose; 0% is about no effect
# Pf growth 48h – P. falciparum growth inhibition at 48 hours (one generation). P. falciparum luciferase growth in erythrocytes, 48 h. Potency, µM (top dose mostly 28.7 µM), for the others: at the highest dose activity change, negative = inhibition, actives largely listed as inhibitors. 310,000 tested, 5.9% active. AID 504832; further: potency means the concentration at half of the fitted maximal effect; on the % scale 0 is the no-effect control and ±100 the full control effect
#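 Here the parasites carry a stable luciferase gene and grow inside erythrocytes in Albumax-based RPMI medium with compound for one erythrocytic cycle. Activity is scored as loss of luminescent signal.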
# AMA1-RON2 inh – inhibitors of Plasmodium falciparum AMA1-RON2 interaction | AlphaScreen AMA1-biotinylated RON2 peptide binding | Potency, µM (top dose mostly 58.2 µM), for inactives: at the top dose activity change, negative = inhibition, hits mostly inhibitors | AID 720542 | 360,000 tested, 0.2% active;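 further: potency means the concentration at half of the fitted maximal effect; 0% = vehicle wells and -100% = peptide control; nearly all actives have a fitted effect of over 45% in size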
#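 AMA1 (3D7) with his tag at 25 nM final met compounds first, then biotinylated RON2 peptide at 25 nM; detection used donor plus acceptor beads, 10 µg/mL apiece, read by AlphaScreen after 30 min at room temperature.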
# HCV inh – HCV inhibition. Huh7.5.1 HCVcc-Cre infection, luciferase reporter, 44 h. Potency, µM (top dose mostly 41.8 µM), for the others: top-dose activity change, negative = inhibition, actives largely listed as inhibitors. 340,000 tested, 3.4% active. AID 651820; further: potency means the concentration at half of the fitted maximal effect; on the % scale 0 is the no-effect control and ±100 the full control effect
#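 Seed cells (1,000/well) for 4 h; treat with compound and infect with HCVcc-Cre, moi about 0.5. Incubate 44 h, then detect luciferase activity.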
# Shiga toxin inh – Shiga toxin inhibition | AID 2315 | Vero cells, Shiga toxin protein synthesis inhibition reporter | 290,000 tested, 9.2% active | inhibition, % at 38.7 µM; in the data active means inhibition mostly above about 28%, no sharp cut-off; inactive means mostly below about 43%; further: 0% is about no effect
# Pf growth 96h – P. falciparum growth inhibition at 96 hour, primary screen for plastid delayed-death inhibitors | P. falciparum luciferase reporter growth, 96 h | Potency, µM (top dose mostly 28.7 µM), inactives show at the highest dose activity change, negative = inhibition, usual class: inhibitors | 320,000 tested, 6.9% active; further: potency means the concentration at half of the fitted maximal effect; on the % scale 0 is the no-effect control and ±100 the full control effect
#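 Two-generation exposure (96 h) targets delayed-death phenotype. Reporter parasites carrying integrated firefly luciferase, in red cells at 2% hematocrit and 0.05% parasitemia final, kept at 37 C, 5% CO2; luminescence loss indicates inhibition.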
# Starred values were filed as active, the others as inactive; i = inactive; ? = inconclusive; · = no result given; [ ] = remark or other dose. Shown are actives, neighbours in structure and some others; about 21% of the full set was active somewhere. Unless noted, the call rests on the fitted dose curve; in most records, active means well fitted curve in the direction sought with a large enough effect; inconclusive means small, poorly fitted or top-dose-only effect, or another doubt; inactive means no such curve, though single readings can be large; an effect the other way counts as inactive or inconclusive.
SMILES,Cycloheximide cs,Pf growth 48h,AMA1-RON2 inh,HCV inh,Shiga toxin inh,Pf growth 96h
CC(=O)Nc1ccc(N2C(C(C)=O)=NN(c3ccccc3)C2c2cccs2)cc1 (centres undefined),0,?,-8%,2%,6,?
COC(=O)C1=C(c2ccccc2OCc2ccccc2)C[C@@H]2CC[C@H]1N2C(=O)NCc1ccc(F)cc1,·,9.3µM*,-7%,7.1µM*,·,?
FC(F)(F)Oc1ccccc1C(c1nnnn1-c1ccc2c(c1)OCCO2)N1CCN(C/C=C/c2ccccc2)CC1 (centres undefined),·,·,-30%,·,·,·
Cc1cc(C)cc(N(C(=O)c2sc(C)nc2C)C(C(=O)NC(C)(C)C)c2ccncc2)c1 (centres undefined),2,-15%,-24%,-3%,-16,0%
CC1CCCN(C(=O)Cn2c(=O)oc3cc(S(=O)(=O)N4CCCCC4)ccc32)C1 (centres undefined),1,1.3µM*,-3%,4%,19,?
CC1(C)CC(=O)C=C(NC2CCCC(O)C2)C1 (centres undefined),·,?,15%,11%,·,81%
COc1cc(/C=N/N2C(C)CCCC2C)cc(OC)c1O (centres undefined),-1,-19%,-7%,2%,-2,-1%
Cc1ccsc1C(=O)N(CC(C)C)c1c(N)n(Cc2ccccc2)c(=O)[nH]c1=O,1,?,-14%,·,22,-22%
Nc1nc(SCc2ccc(Cl)cc2Cl)ns1,10,36%,-1%,18%,18,61%
CCCCn1c(N)c(N(CCOC)C(=O)CSc2n[nH]c(-c3ccc(OC)cc3)n2)c(=O)[nH]c1=O,16,2%,-12%,15%,2,3%
CC(CCc1ccc(O)cc1)NC1C2CC3CC(C2)CC1C3 (centres undefined),-1,13µM*,-17%,-1%,-10,-86%
Cc1ccc(-c2cc(-c3nnc(SCC(=O)NCC(C)C)n3N)c3ccccc3n2)cc1,36*,-17%,3%,-21%,29,-10%[5.75 µM]
Clc1cccc(-c2nnc(-c3ccno3)o2)c1,24,0%,0%,11%,22,-8%
N#Cc1cccc(C(=O)C(=O)N2CCN(c3ccccc3)CC2)c1,·,·,6%,·,·,·
CCOC(=O)[C@]12CCC=C1N(Cc1ccccc1)C(=O)[C@H](CC(=O)NCc1cccc(C(F)(F)F)c1)C2,·,·,1%,·,·,·
Cc1occc1C(=O)N=Nc1c(O)n(C)c2ccccc12,36*,236%,20%,12%,58*,333%
CCCCC(=O)N(C)c1c(CC)nc2c(OCC(=O)N(C)C)cccn12,·,·,0%,·,·,·
Cc1ccc(NC(=O)/C=C/c2ccc3c(c2)OCO3)nc1,57*,109%,1%,-6%,147*,?
Cc1cccc(NC(=O)CSc2nnc([C@@H](N)Cc3c[nH]c4ccccc34)o2)c1C,-2,?,64%,-4%,1,1.7µM*
Oc1ccccc1-c1cc(-c2ccco2)[nH]n1,47*,·,33%,?,134*,-10%
Cc1ccc(-c2nn(-c3ccccc3)cc2C(N)=O)o1,12,0%,-2%,-5%,-4,19%
Cn1cc(/C=C/c2cc[n+](C)cc2)c2cc(Cl)ccc21,0,0.66µM*,-4%,?,-12,0.17µM*
Cn1cc([N+](=O)[O-])c(C(=O)Nc2ccc(-c3nc4ccccc4[nH]3)cc2)n1,32*,103%,-21%,-3%,-3,30%
O=C(/C=C/c1cccs1)c1ccc(NC(=O)c2ccccc2F)cc1,25*,48%,22%,-13%,40*,18%
CSCC[C@@H](CO)NC(=O)[C@H]1O[C@@H](n2ccc(=O)[nH]c2=O)[C@H](O)[C@@H]1O,·,·,15%,·,·,·
SMILES,Cycloheximide cs,Pf growth 48h,AMA1-RON2 inh,HCV inh,Shiga toxin inh,Pf growth 96h
COc1ccc(C(=O)/C=C(\C)Nc2ccc3c(c2)OCO3)cc1,49*,172%,-11%,?,i,125%
Cc1ccc(S(=O)(=O)Nc2ccc(C(=O)Nc3ccncc3)cc2)cc1,-2,-26%,-12%,-10%,-9,10µM*
Cc1ccccc1CSc1ncc(C#N)c(N)n1,10,3%,-13%,5%,63,166%
Cc1cccc(NC(=O)CNC(=O)CN2C(=O)NC3(CCCCC3C)C2=O)c1C (centres undefined),·,26%,0%,7%,·,49%
O=C(Cc1ccccc1)Nc1nc2ccccc2s1,26*,168%,4%,23%,49*,-20%
CN1CCN(C2CN(Cc3cn(Cc4ccc(F)cc4)nn3)S(=O)(=O)C2)CC1 (centres undefined),·,·,1%,·,·,·
Cc1ccccc1OCC(=O)Nc1ccc2c(c1)C(=O)N(CCC(=O)O)C2=O,-3,26%,0%,2%,-24,0%
COc1ccc(NC(=O)c2cc3c(=O)n4ccccc4nc3n2C)c(OC)c1,15,26%,22%,-28%,37,?
CCOC(=O)C1(CCCc2ccccc2)CCN(C(=O)C(C)n2cncn2)CC1 (centres undefined),2,?,11%,10%,10,-2%
CCN(C(=O)CCS(=O)(=O)c1ccc2c(c1)oc(=O)n2C)c1ccc(OC)cc1,-2,-29%,-3%,20%,-2,10µM*
O=C(CSc1ncccn1)N/N=C/c1ccc2c(c1)OCO2,34*,49%,4%,6%,25,-29%
O=C(/C=C/c1ccc(F)cc1)N1CCCN(C(=O)/C=C/c2ccc(F)cc2)CC1,5,-6%,-3%,-1%,1,-21%
O=C(O)C/C(=C\c1cccc(NC(=O)c2ccccc2Cl)c1)c1nc2ccccc2s1,26*,-8%,0%,19%,52*,?
O=C(COc1ccc(Cl)cc1Cl)N1CCN(C(=O)c2ccco2)CC1,-1,-15%,-12%,6%,-8,47%
Cc1ccccc1OCCn1cnc2cc([N+](=O)[O-])ccc2c1=O,9,?,9%,-5%,20,0%
CCNCC(=O)Nc1ccc(N2CCOCC2)cc1,-3,-4%,14%,13%,-10,20%
C#Cc1ccc([C@H]2C=C(C(=O)N3CCN(Cc4ccc5c(c4)OCO5)CC3)O[C@@H](OCc3ccc(CO)cc3)C2)cc1,-3,?,0%,14%[8.37 µM],-14,3.3µM*
Cn1c(SCC(=O)N2CCN(S(=O)(=O)c3ccc(Cl)cc3)CC2)nc2ccccc21,-2,·,-11%,-8%,6,10µM*
COC(=O)c1cc(-c2c[nH]c3ccccc23)n[nH]1,10*,9%,4%,-24%,16,-10%
CN(C)c1ccc(/C=C/C(=O)c2ccc(O)cc2)cc1,·,·,27%,?,·,·
CSC1=NC(C)(C)C=C(/C=C/c2ccc(Cl)cc2)N1,15,-24%,0%,8.9µM*,10,?
CCOc1cc(CNCc2cccs2)cc(Br)c1OC,-3,61%,4%,?,-11,23%
O=C(N/N=C1\CCCc2oc(C(=O)O)cc21)c1ccccc1,44*,32%,125%,9%,74*,-15%
